Screening data as filed in PubChem BioAssay.
This is a sample that favours compounds with a hit; in the whole collection about 11% have one here.
hNpr1 antagonist = human Npr1 receptor antagonism. P16066. HEK293 hNpr1 GloSensor cGMP, ANP-stimulated luminescence. Potency, µM (titrated, usually from 46.3 µM), most hits filed as inhibitors. 1.6% of 76,000 active. AID 1347048; calls by dose curve; further: nearly all actives have a fitted effect of over 60% in size
Target sequence (P16066 whole entry, looked up): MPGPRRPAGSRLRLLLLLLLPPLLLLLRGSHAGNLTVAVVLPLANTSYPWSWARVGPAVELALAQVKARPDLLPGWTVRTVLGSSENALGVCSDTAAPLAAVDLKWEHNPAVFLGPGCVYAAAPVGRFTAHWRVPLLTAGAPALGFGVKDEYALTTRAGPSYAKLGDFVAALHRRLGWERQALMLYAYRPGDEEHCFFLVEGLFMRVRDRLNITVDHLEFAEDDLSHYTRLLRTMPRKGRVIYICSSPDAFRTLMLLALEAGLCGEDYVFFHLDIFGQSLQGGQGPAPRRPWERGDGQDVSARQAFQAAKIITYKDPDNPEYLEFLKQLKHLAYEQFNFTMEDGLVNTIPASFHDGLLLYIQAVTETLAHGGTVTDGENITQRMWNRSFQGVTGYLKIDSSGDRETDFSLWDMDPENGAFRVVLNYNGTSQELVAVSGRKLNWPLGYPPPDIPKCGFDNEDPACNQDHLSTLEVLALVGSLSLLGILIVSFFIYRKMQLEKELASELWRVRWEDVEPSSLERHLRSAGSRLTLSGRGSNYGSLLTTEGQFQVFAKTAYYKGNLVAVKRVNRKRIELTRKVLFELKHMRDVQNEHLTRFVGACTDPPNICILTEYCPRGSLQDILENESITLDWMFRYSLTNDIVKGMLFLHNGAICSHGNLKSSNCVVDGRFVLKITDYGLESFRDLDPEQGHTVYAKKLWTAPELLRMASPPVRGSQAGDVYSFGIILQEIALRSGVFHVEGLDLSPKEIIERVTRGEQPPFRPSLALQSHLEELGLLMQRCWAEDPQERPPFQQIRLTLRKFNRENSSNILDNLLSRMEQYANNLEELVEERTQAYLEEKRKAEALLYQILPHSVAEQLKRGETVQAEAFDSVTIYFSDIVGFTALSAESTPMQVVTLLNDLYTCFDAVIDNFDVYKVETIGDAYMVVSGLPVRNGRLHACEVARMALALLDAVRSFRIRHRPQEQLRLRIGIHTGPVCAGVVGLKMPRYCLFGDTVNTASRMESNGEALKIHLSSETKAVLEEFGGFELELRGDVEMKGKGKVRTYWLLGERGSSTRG
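Compound pre-incubated 30 min at room temperature on GloSensor-loaded HEK293 cells stably carrying hNpr1 and the pGS-40F cGMP biosensor. Stimulation uses hNppA at 0.1 nM final; luminescence is taken at baseline and 20 min post-agonist.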
HEK293 tox = HEK 293 cell cytotoxicity; AID 1345083; 6.6% of 94,000 active; Potency, µM (highest dose often 115 µM), hits mostly inhibitors; HEK 293 viability, ATP luminescence (CellTiter-Glo), 48-72 h; further: nearly all actives have a fitted effect of over 60% in size
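HEK 293 seeded at 250 cells/well receive compound via pintool. After 48 or 72 hr at 37 degree Celsius, 5% CO2 and 95% humidity, CellTiter-Glo is dispensed and luminescence read following 10 min at room temperature.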
FLuc inh-1 = Photinus pyralis luciferase inhibition; Potency, µM (doses to about 115 µM), actives largely listed as inhibitors; P08659; 2.5% of 76,000 active; purified P. pyralis luciferase, luminescence, biochemical; further: nearly all actives have a fitted effect of over 65% in size
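Biochemical qHTS: compound (6-point titration) added to 10uM D-luciferin plus 10uM ATP in Tris acetate pH 7.5 buffer with Mg, Tween-20 and BSA, then purified enzyme at 10nM; light output imaged.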
3T3 cytotox = cytotoxic compounds in NIH 3T3 cells; NIH 3T3 viability, CellTiter-Glo ATP luminescence, 48-72 h; Potency, µM (highest dose often 96.7 µM), actives largely listed as inhibitors; 4.3% of 94,000 active; further: nearly all actives have a fitted effect of over 55% in size
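Mouse fibroblast NIH 3T3 cells, 400 per well, received compound via pintool and were incubated for 48 or 72 hr prior to CellTiter-Glo ATP luminescence measurement.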
FLuc SDR -ATP = firefly luciferase binding stabilization, ATP absent; shares compounds with FLuc inh-1; Purified FLuc-C-HiBiT, Nano-Glo HiBiT luminescence, no ATP; Potency, µM (highest dose often 32.7 µM), hits mostly activators; 7.8% of 1,300 active; AID 1963318; further: nearly all actives have a fitted effect of over 55% in size
FLuc SDR ATP = binders stabilizing firefly luciferase, plus ATP; 8.7% of 1,300 active; AID 1963319; purified FLuc-C-HiBiT + ATP, HiBiT complementation luminescence; shares compounds with FLuc inh-1; Potency, µM (highest dose often 32.7 µM), hits mostly activators;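 further: signal reports ligand binding via conformational change of the enzyme rather than luciferase catalysis; nearly all actives have a fitted effect of over 55% in size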
FLuc inh-2 = blocks firefly luciferase enzymatic activity; purified FLuc-C-HiBiT enzyme, luciferin luminescence; 42% of 1,300 active; AID 1963320; shares compounds with FLuc inh-1; Potency, µM (titrated, usually from 32.7 µM), most hits filed as inhibitors; further: nearly all actives have a fitted effect of over 70% in size
A number is an active result; i = inactive; ? = inconclusive; nt = no result shown. Unless noted, the call rests on the fitted dose curve; in most records, active means well fitted curve in the direction sought with a large enough effect; inconclusive means small, poorly fitted or top-dose-only effect, or another doubt; inactive means no such curve, though single readings can be large; an effect the other way counts as inactive or inconclusive.

SMILES	hNpr1 antagonist	HEK293 tox	FLuc inh-1	3T3 cytotox	FLuc SDR -ATP	FLuc SDR ATP	FLuc inh-2
COc1ccc(C(=O)N[C@H]2CO[C@H]3[C@@H]2OC[C@@H]3n2cc(CC3CCCCC3)nn2)cc1	i	?	i	?	nt	nt	nt
CN(C)C(=O)c1nc2sccn2c1-c1ccncc1	nt	i	nt	i	nt	nt	nt
Cc1cc(-c2nc3ccccc3s2)ccc1NC(=O)c1cc(Cl)ccc1Cl	nt	nt	nt	nt	i	i	i
Cc1cc(C)cc(C(=O)N2CCC(CC(=O)NCc3ccccc3)C2)c1 (stereo not drawn)	i	i	i	i	nt	nt	nt
COc1ccc(CNC(=O)Cn2c(-c3ccc(F)cc3)nc(C)cc2=O)cc1OC	i	i	i	i	nt	nt	nt
CC(=O)NC1CCN(Cc2cn(-c3ccc(C)cc3)nc2-c2cccc(C)c2)C1 (stereo not drawn)	i	?	12.6µM	?	i	i	?
Cc1cccc(OCC(=O)N2CCC(N3C(=O)CCC3C(=O)NCc3ccccc3)CC2)c1 (stereo not drawn)	nt	i	nt	i	nt	nt	nt
CC(C)C(=O)NC1CCN(Cc2ccc(-c3nc4cccc(Cl)c4s3)cc2)CC1	nt	nt	nt	nt	i	i	i
C[C@H](C(=O)N1CCCC1)C1CC[C@@]2(C)Cc3sc(-c4ccccc4)nc3[C@@H](C)[C@@H]2[C@H]1O (stereo partly drawn)	?	45µM	8.9µM	?	3.1µM	2.2µM	2µM
O=C(c1cccc(F)c1)N1CCN(C(=O)c2nnn3c2COC(c2ccccc2)C3)CC1 (stereo not drawn)	i	?	i	i	nt	nt	nt
CN(C)C1CCN(c2ncnc3c2cnn3-c2ccccc2)CC1	nt	nt	nt	nt	i	i	i
COc1cccc(CC(=O)NCCn2ccn3nc(-c4ccc(C)c(C)c4)cc3c2=O)c1	i	79.4µM	12.6µM	?	i	i	?
O=C(O)CCn1ncc2cc(OCC3CCN(C(=O)Oc4ccccc4Cl)CC3)ccc21	i	i	?	17.8µM	nt	nt	nt
CCOC(=O)C1CCCN(c2ncnc3c2cnn3-c2ccc(C)c(Cl)c2)C1 (stereo not drawn)	nt	nt	nt	nt	i	i	i
O=C(c1cc(-c2ccc(F)cc2)nc2ccccc12)N1CCCC(c2nc(C3CCOCC3)no2)C1 (stereo not drawn)	i	?	?	?	nt	nt	nt
COCC1(O)CCOC2(CCN(C(=O)C3CCC3)CC2)C1 (stereo not drawn)	nt	i	nt	i	nt	nt	nt
Cc1ccc(-c2cc(N)n(-c3ccc(C)cc3)n2)cc1	nt	nt	nt	nt	i	i	?
COc1ccc(CNC(=O)Nc2cccc(-c3ccc(N4CCOCC4)nn3)c2)cc1	i	?	0.891µM	i	?	?	1.97µM
CC(C)CNC(=O)C1CCc2nnc(-c3cccc(C(F)(F)F)c3)n21 (stereo not drawn)	nt	i	nt	i	nt	nt	nt
CC1(Cc2ccc3c(c2)OCO3)CCCN(C(=O)c2ccc3ncsc3c2)C1 (stereo not drawn)	i	44.7µM	7.94µM	i	?	i	?
COc1ccc(C(=O)NCC2Cc3cc(C)cc(-c4nc5ccccc5s4)c3O2)c(OC)c1OC (stereo not drawn)	nt	nt	nt	nt	i	i	i
Cc1cc(CNC(=O)CC2C=CS(=O)(=O)C2)c2[nH]c(-c3ccccc3)c(C)c2c1 (stereo not drawn)	i	44.7µM	6.31µM	39.8µM	i	i	?
Clc1ccc(Nc2ncc(-c3cccnc3)c3c2OCC3)cc1	i	?	5µM	?	i	i	?
COc1cccc(Nc2cc3c(cn2)CN(Cc2cccnc2)CCN3)c1	i	?	5µM	?	?	i	?
CCN1c2cc(C(=O)Nc3ccc(C)c(F)c3)ccc2C(=O)N2CCCCCC21 (stereo not drawn)	i	?	i	40µM	nt	nt	nt
SMILES	hNpr1 antagonist	HEK293 tox	FLuc inh-1	3T3 cytotox	FLuc SDR -ATP	FLuc SDR ATP	FLuc inh-2
COCCN1CCNc2cc(-c3cccc(OC)c3)ncc2C1	nt	nt	nt	nt	?	i	20µM
O=C(c1ccncc1)N1CCC(Oc2ccc(-c3noc(-c4ccccc4)n3)cc2)C1 (stereo not drawn)	14.1µM	?	14.1µM	?	i	i	?
NC(=O)[C@@H]1CN(Cc2ccco2)C[C@H]1COc1ccccc1	i	i	i	i	nt	nt	nt
CCOC(=O)c1cc(-c2ccccc2)nn1Cc1ccccc1	nt	nt	nt	nt	i	i	i
O=C(NCc1cc(F)cc(F)c1)C1CCN(C(=O)c2ncn3c2COC(c2ccc(F)cc2)C3)CC1 (stereo not drawn)	i	i	?	i	nt	nt	nt
COc1cccc(Nc2ccc(CN3CCC(C)(NC(C)=O)C3)cc2)c1 (stereo not drawn)	?	?	4µM	89µM	i	i	?
O=C(NCc1ccc2nonc2c1)[C@@]12CNC[C@@H]1CN(C1CCCC1)C2	i	i	i	i	nt	nt	nt
O=C(Nc1ccccc1)c1nc2c(o1)CCN(Cc1ccc(O)cc1)CC2	25.1µM	?	0.562µM	i	?	?	5.08µM
COCCN1CCCCCC(O)c2cc(C(=O)NC3CCCCC3)ccc21 (stereo not drawn)	i	i	i	i	nt	nt	nt
COc1ccc(NC(=O)Nc2cccc(-c3ccc(N4CCOCC4)nn3)c2)cc1	10µM	?	1.12µM	i	?	?	1.76µM
Cc1ccc(NC(=O)c2nc3sccn3c2-c2cccc(C#N)c2)cc1	nt	i	nt	i	nt	nt	nt
CC(C)n1cnnc1CC1CCN(C(=O)Cc2c[nH]c3ccccc23)C1 (stereo not drawn)	nt	i	nt	i	nt	nt	nt
COc1ccc(-c2cc3c(cn2)CN(Cc2ccncc2)CCN3)cc1	?	?	3.16µM	?	i	?	?
COc1ncccc1Nc1cnc2ccc(-c3ccc(F)cc3)nn12	i	?	i	?	nt	nt	nt
COC(=O)[C@@H]1C[C@H](NC(=O)c2ccc(Oc3ccccc3)cc2)CN1C	i	i	14.1µM	i	i	i	?
Cc1cc(C)cc(C(=O)NCCn2ccn3nc(-c4ccc(C)cc4C)cc3c2=O)c1	i	?	2.8µM	?	i	i	7µM
COc1ccc(Br)cc1C(=O)Nc1nc2ccc(F)cc2s1	nt	nt	nt	nt	i	i	i
CNC(=O)[C@H]1C[C@]2(CCCCN(CCO)C2=O)N(C(=O)Cc2ccc(OC)cc2)[C@H]1c1ccco1	nt	i	nt	?	nt	nt	nt
COCCCNC(=O)c1ccc2nnc(-c3ccc([S+](C)(=O)[O-])cc3)n2c1	nt	i	nt	i	nt	nt	nt
O=C(NCc1ccccn1)C1CN(C2CCCCC2)C(=O)N1 (stereo not drawn)	nt	i	nt	i	nt	nt	nt
O=C(O)c1ccc(-c2nnc3ccc(NC(=O)C4CCC4)cn23)cc1	i	i	10µM	i	?	?	?
